# Data published in the supplement of paper PMC6555819.
# Tested on: VDR:RXRa (NR concentration 270 nM, RXRa partner concentration 90 nM)
# Assay: PBM binding z-score (relative to random genomic background probes); higher = stronger binding; sequences stand for … in GC…GCGATTGACAGCGTAGAATGAAGG
# Procedure: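 Protein-binding microarray (Agilent 4x180K custom design, double-stranded 60-nt probes: 5' GC cap, 34-nt variable region, 24-nt constant primer region; full probe sequence given). Purified or IVT nuclear receptor:RXRα heterodimers (3:1 NR:RXRα, mostly 270:90 nM) or homodimers were incubated for 1 h in PBS with 2% milk and no ligand, then detected with Alexa488 antibodies. Fluorescence from o1-orientation probes (~5 replicates averaged) was converted to z-scores against 500 random hg19 background probes. Variable regions are seed direct-repeat (DR0–DR5) sites, all their single-nucleotide variants and half-site ablations.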
row,Sequence,PBM binding z-score
1,TGAATGAGGTTAGAGATCAGGGAACGTGGCGTCG,0.296
2,GGAACGAGGGCAGGTTGATAGCAGAGTTTGATGG,0.111
3,TCTTGTAGAACAACAGGAGGTTAAGAAAGATCGA,0.492
4,GGAACGAGGGCAAATTGATAGCAGAGTTTGATGG,0.922
5,ACTAGATGGTCAGCTGAGGTCACACACAATTCGG,4.7
6,CCTTACGGGGCACGAGGTTATAGCACGACGAGCG,0.986
7,ACTATTAGTTGACTTAGGGCAAACGATACGACGC,0.55
8,TATACAGGGGCAAAGGCCAGAGTACGAATGTCGA,1.03
9,ACTAGCAGGCCAAGGGTCACACAAGATTAGTCCG,3.53
10,CCTACTTGGCCAAAGGTCATTGATTCCAATGCTC,4.62
11,TCATATAGGTAAAGGTGAAAGACGAACGATATGA,0.914
12,TAGCCTAGGTCATTGGCCAGTATACCACGCGAAC,2.18
13,CCTACTGGGCCATTCAAAGGTCATTGATCATATG,3.96
14,AATACAGGGTCACTAGCCCAGAGTAGGTACGAAT,4
15,TGGCAAAGTTCAAAGGTAACGTAAGTATCCACAC,5.01
16,TCTTGTAGATCAATAGAGGTAAAGAAAGTGCGCT,0.45
17,ATATGTAGGTAAAGGGTCATTCAGGTTGGTTCGC,5.54
18,AGAATGAGGTTCTACGTAGATCAGGGAAGAAAGT,-0.436
19,AGTCAAGGTTCAGGACGAGGTAACGTAAAGCACG,2.03
20,ACTAGTTGGTCTGCTGAGGTCACACACAATTCGG,3.54

row,Sequence,PBM binding z-score
1,TTTATTAGTTGAAGGGCAACCGACGAGTCCGTTT,1.17
2,TCTTGTCGATCAGCAGGTTAAGAAAGCTGGCCAA,0.358
3,ATCGTAAGGTCGACGAGGTGAGTATACACCGTTT,4.52
4,GCTAGTTGGTCAGTCAAAGGTCACACACCGGTCG,4.3
5,TCTTGTAGATCAGCAGGTTAAGACAGCTGGCCAA,0.176
6,CCTTACGGGTCACAGACAGGTTATAGCATTTGGA,4.06
7,ATCTCTAGGTAAAAGTTCTGTGAATCCCGAGGAT,-0.0345
8,TCACATAGGTAATACAGGTGAAAGTCGGCATCTA,1.09
9,TCGAGTAGATTAGGGGCATTCAGAATGGCGTCGA,0.295
10,TAGCCGAGGTCATTGGGCCAGTATAGTACGCATC,5.59
11,AGATGTAGGTTAGCTGGGGTCATTCAGACTAGGC,5.98
12,TCTATTAGTTGAAGGGCATCCGACGAGTCCGTTT,1.08
13,ATCTTTAGGTAACCAAGTTCAGTGAATGCCGAAC,4.36
14,CGAACTAGGTCATTGACAGTACAGTGAATAGTAA,2.57
15,CGTCCAAGGTCAGGGTCAGTGAAAGAGACTCGAA,3.92
16,AGAACGAGGGCAATGAGTTGATAGCTCGGGTGGC,4.8
17,CCTATTAGTTGACCATAAGGCCAACCGAAGCTCG,0.724
18,ACTAGTTGGTCAGCTGTGGTCACACACAATTCGG,0.029
19,ATCTCTAGGTAAAACTCAGTTCAGTGAAGAACGC,1.5
20,TCTTGTAGATCAAAGGTTACGAAAGCCGAAGCCT,1.6
